# Rows were chosen to be rich in hits. Some 9.9% of all compounds tested hit in one or more screens of this group.
# Tau fibril FP: blocks human tau fibril formation measured by polarization | P10636 | K18 P301L tau heparin fibrillization, Alexa594 FP, 6 h | Potency, µM (series often up to 57.7 µM), for inactives: top-dose activity, negative = inhibition, actives largely listed as inhibitors | hit rate 0.39% among 280,000 | AID 1468; note: nearly all actives have a fitted effect of over 55% in size
# Target sequence (P10636 561-689 P618L limits assumed): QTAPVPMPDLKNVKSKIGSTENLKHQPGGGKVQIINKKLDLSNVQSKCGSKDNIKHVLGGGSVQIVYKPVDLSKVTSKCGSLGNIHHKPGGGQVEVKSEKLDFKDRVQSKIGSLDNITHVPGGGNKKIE
#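 K18 P301L tau (15 uM unlabeled/0.24 uM Alexa 594-labeled, final) + compound + heparin 20 uM final; 100 mM NaOAc pH 7; 6 hr 37 C; ThT 30 uM final added, 1 hr RT; FP ex 555/em 632 nm.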
# JMJD2E inh: inhibitors of human JMJD2E histone demethylase. Potency, µM (doses to about 57.1 µM), for inactives: top-dose activity change, negative = inhibition, usual class: inhibitors. hit rate 1.6% among 230,000. AID 2147. B2RXH2. JMJD2E catalytic domain, FDH-coupled NADH fluorescence (FDH is formaldehyde dehydrogenase);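 note: 0% = wells with enzyme and -100% = buffer wells without enzyme; nearly all actives have a fitted effect of over 50% in size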
# Target sequence (B2RXH2 1-337 limits assumed): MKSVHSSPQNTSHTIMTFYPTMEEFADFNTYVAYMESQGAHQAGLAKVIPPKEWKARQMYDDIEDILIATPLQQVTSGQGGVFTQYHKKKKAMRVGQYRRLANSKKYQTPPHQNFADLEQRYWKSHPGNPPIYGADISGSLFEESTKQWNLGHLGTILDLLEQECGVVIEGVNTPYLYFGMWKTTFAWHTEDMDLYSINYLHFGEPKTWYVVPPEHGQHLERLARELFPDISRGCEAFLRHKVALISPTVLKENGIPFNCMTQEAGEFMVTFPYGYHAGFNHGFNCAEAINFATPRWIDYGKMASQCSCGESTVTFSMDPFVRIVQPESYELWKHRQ
# Tau fibril ThT: tau fibrillization inhibition (ThT binding); P10636; recombinant tau K18 P301L, heparin-induced fibrillization, ThT fluorescence; Potency, µM (titrated, usually from 57.4 µM), inactives show top-dose activity, negative = inhibition, hits mostly inhibitors; hit rate 2.1% among 270,000; note: nearly all actives have a fitted effect of over 55% in size
#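 Tau K18 P301L fragment (15 uM unlabeled plus 0.24 uM Alexa 594-labeled) in 100 mM sodium acetate pH 7 with compound, fibrillization induced by 20 uM heparin for 6 hr at 37 C. Thioflavin T (30 uM) added, fluorescence read after 1 hr (ex 450, em 510 nm).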
# ALDH1A1 inh: inhibitors of human aldehyde dehydrogenase 1A1 | P00352 | Purified ALDH1A1, NADH fluorescence, propionaldehyde substrate | Potency, µM (series often up to 75.3 µM), without a hit: top-dose activity, negative = inhibition, hits mostly inhibitors | hit rate 7.3% among 220,000; active = well fitted inhibition curve with a large enough effect, not every such curve was filed as active; inconclusive = small, poorly fitted or top-dose-only effect, or another doubt; inactive = no such curve, though single readings can be large or run the other way;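 note: plate controls were no enzyme wells and a reference inhibitor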
# HPGD inh: inhibitors of human 15-hydroxyprostaglandin dehydrogenase (HPGD). purified HPGD, NADH fluorescence kinetic, PGE2 substrate. hit rate 4.3% among 150,000. AID 894. Potency, µM, for inactives: top-dose activity change, negative = inhibition, usual class: inhibitors; active = well fitted inhibition curve with a large enough effect, not every such curve was filed as active; inconclusive = small, poorly fitted or top-dose-only effect, or another doubt; inactive = no such curve, though single readings can be large or run the other way
# Target sequence (P15428 whole entry, looked up): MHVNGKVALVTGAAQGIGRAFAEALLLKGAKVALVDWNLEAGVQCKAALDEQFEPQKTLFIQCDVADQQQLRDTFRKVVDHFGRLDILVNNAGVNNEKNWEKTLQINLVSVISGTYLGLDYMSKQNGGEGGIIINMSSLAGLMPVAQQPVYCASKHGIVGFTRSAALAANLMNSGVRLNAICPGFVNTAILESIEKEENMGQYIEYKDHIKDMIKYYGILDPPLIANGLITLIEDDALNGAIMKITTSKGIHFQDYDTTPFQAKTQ
#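 20 nM HPGD preincubated 15 min at room temperature with compound in 50 mM Tris-HCl pH 8, 0.01% Tween 20. Started with 1 mM NAD+ and 30 uM prostaglandin E2; NADH fluorescence (360/450 nm) read 5 times over 30-s intervals, last minus first.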
# Tau fluor cs: counter-screen for tau fibril formation inhibitors; tau K18 P301L (four-repeat tau fragment) Alexa594 fluorescence, heparin fibrillization; Potency, µM (highest dose often 57.7 µM), inactives show at the top dose activity change, negative = decrease; hit rate 0.93% among 280,000; note: nearly all actives have a fitted effect of over 55% in size
#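 Human K18 P301L tau (15 uM unlabeled plus 0.24 uM Alexa 594-labeled, final) in 100 mM sodium acetate pH 7 was mixed with compound and 20 uM heparin and incubated 6 hr at 37 C.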
# * marks the source's active call; other numbers are inactive results; ? = inconclusive; nt = no result shown; [ ] = remark or other dose. Unless noted, calls come from the whole dose curve; as a rule, active = well fitted curve in the direction sought with a large enough effect; inconclusive = small, poorly fitted or top-dose-only effect, or another doubt; inactive = no such curve, though single readings can be large; an effect the other way counts as inactive or inconclusive. Unless noted, % is set by controls: 0 for no effect and ±100 for the full control effect; potency is the fitted concentration of half-maximal effect.
SMILES,Tau fibril FP,JMJD2E inh,Tau fibril ThT,ALDH1A1 inh,HPGD inh,Tau fluor cs
Nc1sc2c(c1C(=O)c1ccccc1)CCCC2,-4%,-25%,?,14µM*,?,?
COc1ccc(N=C2NC(=O)/C(=C/c3ccco3)S2)cc1,-6%,?,nt,nt,nt,-27%
O=[N+]([O-])/C(C=Nc1ccccc1O)=C\Nc1ccccc1O,-2%,13µM*,?,nt,nt,-24%
COc1ccc(NC(=O)c2sc3nc4n(c(=O)c3c2C)CCC4)c(OC)c1,-8%,nt,1%,nt,nt,-2%
CC(C)NC(=S)NCc1cccs1,-5%,1%,2%,-4%,nt,3%
COc1cc(OC)c2c(OC)c(-c3ccc4c(c3)OCO4)c(=O)oc2c1,5%,-12%,?,?,?,-17%
CCN(CC)CCC(=O)c1ccc(F)cc1,4%,2%,?,1.1µM*,nt,-7%
N/N=C1/c2ccccc2N[C@H]1OC(=O)Nc1ccccc1,nt,nt,nt,-11%[13.5 µM],-4%,nt
Oc1c(Cl)cc(Cl)cc1C=Nc1ccc(Br)cc1,-4%,?,?,36%,-4%,-8%
COc1cc(/C=N/Nc2ncc(C(F)(F)F)cc2Cl)cc(OC)c1OC,6%,?,?,0%,?,-22%
O=C(CNC1CCCC1)Nc1ccc(N2CCCCCC2)cc1,0%,8.9µM*,-5%,20µM*,nt,-6%
O=c1[nH]c(/C=C/c2cccc3ccccc23)nc2ccccc12,1%,?,-7%,-7%,nt,-1%
Cc1ccc(CNC(=O)C2c3ccccc3C(=O)N3CCc4ccccc4C23)o1 (stereo not given),?,?,?,25µM*,-26%,-14%
O=C(NCc1ccco1)Nc1cccs1,-2%,-5%,?,28µM*,-9%,-20%
COc1cccc(NC(=O)CN2CCN(S(=O)(=O)c3ccc(C(C)C)cc3)CC2)c1,-5%,3%,-3%,22µM*,-15%,-15%
CC(C)=NNc1nc(-c2ccc([N+](=O)[O-])cc2)cs1,10%,-2%,8.9µM*,-3%,nt,-29%
CC1CCN(C2=C(NS(=O)(=O)c3ccc(Cl)cc3)C(=O)c3ccccc3C2=O)CC1,-7%,-9%,?,?,-7%,?
Cc1ccc(-c2cc(O)cc3sc(=O)oc23)cc1C,22µM*,1%,?,nt,nt,16µM*[quencher]
CCOC(=O)c1[nH]nc(-c2cc(CC)c(O)cc2O)c1-c1cscn1,1%,2%,4%,8.9µM*,-8%,4%
Cn1c(SCC(=O)N2CCOCC2)ncc(C(=O)Nc2ccccc2)c1=O,-7%,nt,?,nt,nt,-11%
Cc1cc(C)nc(N/N=C/C2=C(N3CCOCC3)C(=C\c3ccc(Cl)cc3)/CC2)n1,-9%,?,11µM*,16µM*,-12%,-12%
O=C(c1ccco1)N1CCN(c2nc3ccccc3n3nnnc23)CC1,9%,?,?,?,-28%,-19%
O=C(C1=C[C@@H](C2CC2)C[C@@H](OCCCCO)O1)N1CCOCC1,4%,0%,-2%,32µM*,nt,-4%
Cc1cc(/C=C2\SC(=S)NC2=O)c(C)[nH]1,3%,-29%,16µM*,?,nt,?
CCc1ccccc1N(C)C(=O)CCc1nc(-c2ccc(C)cc2)no1,-4%,-7%,-12%,-13%,14µM*,2%
SMILES,Tau fibril FP,JMJD2E inh,Tau fibril ThT,ALDH1A1 inh,HPGD inh,Tau fluor cs
CCOc1ccc(NC(=O)NCCCN2CCN(c3ccc(OC)cc3)CC2)cc1,?,nt,?,nt,nt,-26%
CCOC(=O)N1CCN(C(=O)CSCc2ccccc2Cl)CC1,-2%,0%,?,-3%,0%,2%
O=C(CSc1nnc(-c2ccncc2)o1)c1ccc2c(c1)OCCO2,-2%,-15%,?,0.79µM*,nt,-9%
CCOC(=O)C1CCCN(C(=O)Nc2ccccc2)C1 (stereo not given),-13%,7%,-16%,7%,-4%,-14%
O=C(c1ccco1)N1CCN(S(=O)(=O)c2cccs2)CC1,-4%,1%,1%,-12%,-13%,1%
COc1ccc(S(=O)(=O)NCCc2c(C)nn(C)c2Oc2ccccc2)cc1,5%,6%,-1%,0.63µM*,4%,-7%
CCCc1cc(-c2n[nH]c(=S)n2CC(C)C)cs1,-3%,-20%,-11%,11µM*,?,-5%
CCCc1nc2ccccc2c(C(=O)OC(C)C(=O)NCc2ccc3c(c2)OCO3)c1CC (stereo not given),-4%,0%,?,4.5µM*,-21%,-24%
O=C1CC(c2ccco2)CC(O)=C1C=NCC1CCNCC1 (stereo not given),-15%,10µM*,?,-7%,-13%,-10%
CC(=O)N1CCc2cc(C(=O)CN3CCN(c4cccc(Cl)c4)CC3)ccc21,-9%,-26%,?,6.3µM*,-11%,-12%
O=C(O)CNC(=O)c1ccc(CO)o1,nt,nt,nt,?,-12%,nt
CC(=O)c1ccc(OCCCN2CCCCC2)cc1,-1%,?,0%,-14%,-8%,-3%
Cc1cccc(CS(=O)(=O)c2ncc(Cl)c(C(=O)NCc3ccccc3)n2)c1,4%,nt,5%,nt,nt,1%
Cc1nc(-n2nc(C)c(CCC(C)C)c2C)sc1C(=O)Nc1ccc(Br)cc1,-4%,nt,-8%,nt,nt,-3%
CCOc1ccc(NC(=O)c2cnn3c2NC(C)=C(C(=O)Nc2ccc(Cl)cc2)C3c2ccc(OC)c(OC)c2)cc1 (stereo not given),-7%,nt,-15%,nt,nt,?
O=C1CN(C(=O)COC(=O)COc2ccc3c(c2)CCC3)c2ccccc2N1,-4%,3%,-7%,?,14µM*,-20%
Cc1ccc(S(=O)(=O)N2CN(Cc3ccco3)c3nc4ccccc4nc32)cc1,-3%,?,-19%,?,nt,-7%
CCCCCCC#Cc1cc(OC)c(OC)cc1C(N1CC(C)c2ccccc21)N1CC(C)c2ccccc21 (stereo not given),0%[11.6 µM],nt,-13%[11.5 µM],?,nt,-9%[11.6 µM]
O=C(O)c1nc(-c2ccccc2)[nH]c1C(=O)O,nt,nt,nt,-8%[13.5 µM],-13%,nt
CCCn1cnc2c(c1=O)c1nc3ccccc3nc1n2Cc1ccccc1OC,-3%,4%,-14%,4µM*,?,-4%
CN1CCc2c(sc3c2C(=O)NC(c2cn(Cc4ccccc4)c4ccccc24)N3)C1 (stereo not given),?,?,18µM*,?,?,-25%

# Screening data: PubChem, National Center for Advancing Translational Sciences (NCATS)
